Assay [1] can be described thus: qHTS assay for small molecule agonists of the p53 signaling pathway (AID 651631; calls by dose curve; further: nearly all actives have a fitted effect of over 15% in size). The settings on record: HCT-116 p53RE-bla reporter, beta-lactamase FRET ratio, 16 h; series mostly up to 73.3 µM. The procedure, abridged: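 Testing took place in human colorectal HCT-116 cells with stable p53RE-driven beta-lactamase. After 16 h of compound exposure at 37 °C, a FRET substrate was added and fluorescence recorded 2 h later.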
For orientation: Quantitative high-throughput screening tests each substance at several concentrations.

Assay [2] is described as follows: qHTS assay for small molecules that induce genotoxicity in human embryonic kidney cells expressing luciferase-tagged ATAD5 (AID 651632). Further: nearly all actives have a fitted effect of over 15% in size. The settings on record: HEK293T ATAD5-luciferase induction, 16 h; series mostly up to 83.3 µM. The gist of the method: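 Luminescence read-out: after 16 hr compound exposure at 37C, ATAD5-luciferase HEK293T cells received Amplite, 30 min RT, then CCD imaging. A rise in signal marks genotoxic stress.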

Assay [3] can be described thus: qHTS assay for small molecule disruptors of the mitochondrial membrane potential - cell viability (AID 720634; calls by dose curve;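 further: human HepG2 liver cancer cells; nearly all actives have a fitted effect of over 20% in size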). The settings on record: HepG2 viability, ATP luminescence (CellTiter-Glo), 1 h; series mostly up to 83.2 µM. The procedure, abridged: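 Luminescence from CellTiter-Glo (ATP content) gave viability in HepG2 cells, read in the same wells as the MMP dye assay after 1 hr compound exposure at 37 C.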

The nature of assay [4]: qHTS assay for small molecule disruptors of the mitochondrial membrane potential (AID 720635). Further: potency means the concentration at half of the fitted maximal effect. The settings on record: HepG2 mitochondrial membrane potential, Mito-MPS dye ratio; series mostly up to 83.2 µM. The gist of the method: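 Mitochondrial membrane potential tracked with Mito-MPS dye, red aggregates (ex 540/em 590 nm) against green monomers (ex 490/em 535 nm). Compound treatment 1 hr at 37C, dye 30 min in HepG2.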

Assay [5] is described as follows: qHTS assay to test for compound auto fluorescence at 590 nm (red) in HepG2 cells (AID 720674). The settings on record: HepG2 autofluorescence, red 540/590 nm, 1 h; series mostly up to 91.3 µM. The gist of the method:
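We screened compounds on adherent HepG2 cells, incubating them for an hour at 37 C in 5% CO2 before reading emission at 590 nm under 540 nm excitation; values reflect equivalence to Rose Bengal sodium fluorescence.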

The nature of assay [6]: qHTS assay to test for compound auto fluorescence at 535 nm (green) in HepG2 cells (AID 720675). The settings on record: green autofluorescence 485/535 nm, 1 h; series mostly up to 91.3 µM.
Assay [7] is described as follows: qHTS assay to test for compound auto fluorescence at 460 nm (blue) in HEK293 cells (AID 720678). The settings on record: blue autofluorescence 405/460 nm; series mostly up to 91.3 µM. The gist of the method: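 HEK293 cells (2,000/well, medium with 10% dialyzed FBS) attached 4-5 hr, then exposed to compound overnight at 37C, 5% CO2. Blue fluorescence read at 405/460 nm, with triamterene as reference fluorophore.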

A short description of assay [8]: qHTS assay to test for compound auto fluorescence at 590 nm (red) in HEK293 cells (AID 720679). The settings on record: red autofluorescence 540/590 nm; series mostly up to 91.3 µM. The procedure, abridged: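 HEK293 cells (2,000/well, 10% dialyzed FBS) attached 4-5 hr, then dosed with compound or DMSO and incubated overnight at 37C, 5% CO2. Red fluorescence read at 540/590 nm, Rose Bengal sodium as reference fluorophore.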

Assay [9] in a line: qHTS assay for small molecules that induce genotoxicity in human embryonic kidney cells expressing luciferase-tagged ATAD5 - cell viability (AID 651634; calls by dose curve; further: nearly all actives have a fitted effect of over 25% in size). The settings on record: HEK293T ATAD5-luc cells viability, CellTiter-Fluor, 15.5 h; series mostly up to 83.3 µM. The gist of the method:
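HEK293T ATAD5-luc cells, 2,000/well; compound 15.5 hr, 37C/5% CO2; CellTiter-Fluor 30 min, 37C; fluorescence read.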

Assay [10] can be described thus: qHTS assay for small molecule agonists of the p53 signaling pathway - cell viability (AID 651633; calls by dose curve; further: nearly all actives have a fitted effect of over 30% in size). The settings on record: p53RE-bla HCT-116 viability, ATP luminescence, 16 h; series mostly up to 83.3 µM. The procedure, abridged: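 Viability counter-read: CellTiter-Glo luminescence (30 min, room temperature) in the same p53RE-bla plates. These plates had been exposed to compounds for 16 h at 37 C.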

Values joined by “and” are separate entries in the source; they are usually repeats but may differ in a detail not shown here. Equal values may be shown once. Records with an inconclusive call do not appear. Some structures have more than one record in an assay (separate samples or runs), and their calls can disagree. Active and inactive are the calls of the source. Unless noted, the call rests on the fitted dose curve; in most records, active means well fitted curve in the direction sought with a large enough effect in the repeat runs; inconclusive means weak or mixed curves; inactive means no such curve, though single readings can be large; an effect the other way counts as inactive or inconclusive.

Regarding `CC(C)c1cccc(C(C)C)c1O`, the Potency entry in assay [1], in [2] and in assay [3] was “inactive” throughout. For the same compound, the Potency in [4] is 54.3 µM (active) and 61.1 µM (active). Also, the result in assay [5], in assay [6], in [7] and in [8] was inactive.

Consider `Cc1cc(O)ccc1Cl`, for which the Potency result in assay [1], in [2] and in assay [3] was “inactive” each time. In addition, in assay [4], the Potency is 10.6 µM (active) and 49.4 µM (active) and 27.3 µM (active). Also, the result in [5], in [6] and in assay [7] was inactive.

As to `CNCC(O)c1ccc(O)cc1` (configuration not stated), the Potency result in assay [1], in assay [2], in assay [9], in assay [3] and in assay [4] was “inactive” throughout. In addition, the compound was classed as inactive in assay [5], in assay [6] and in [7].

Consider `Nc1cccc(Cl)c1`, for which the Potency result in assay [1], in assay [2], in assay [3] and in assay [4] was “inactive” throughout. Further, the result in assay [5], in assay [6], in assay [7] and in [8] was inactive.

As to `O=C(O)C(Br)Br`, the Potency entry in assay [1], in [2], in assay [9], in assay [3] and in [4] was “inactive” in each case. Further, the compound was called inactive in assay [5], in assay [6] and in assay [7].

For the compound `CC[N+](=O)[O-]`, the Potency entry in [1], in [2], in assay [9] and in assay [3] was “inactive” in each case. Moreover, the call in assay [5], in assay [6] and in [7] was inactive.

As to `O=[N+]([O-])c1ccc(Cl)cc1`, the Potency result in assay [1], in assay [2], in [10], in assay [3] and in assay [4] was “inactive” each time. Besides, the result in assay [5], in assay [6], in assay [7] and in [8] was inactive.

As for `COS(=O)(=O)OC`, the Potency entry in [1], in [2], in [9], in [3] and in assay [4] was “inactive” throughout. The result in assay [5], in [6], in [7] and in assay [8] was inactive.

In the case of `Cl/C=C/Cl`, the Potency result in assay [1], in assay [2], in assay [3] and in [4] was “inactive” in each case. Further, the compound was called inactive in assay [5], in [6] and in assay [7].

For `O=C(O)C1C(C(=O)O)C2(Cl)C(Cl)=C(Cl)C1(Cl)C2(Cl)Cl` (configuration not stated), the Potency entry in assay [1], in assay [2], in [3] and in assay [4] was “inactive” in each case. The result in assay [5], in assay [6], in assay [7] and in assay [8] was inactive.

Turning to `C/C=C/c1ccc2c(c1)OCO2`, the Potency result in [1], in [9] and in assay [3] was “inactive” throughout. Also, the Potency in assay [4] is 62.3 µM (active). The compound was called inactive in [5], in assay [6], in assay [7] and in assay [8].

As to `Oc1ccc(Cl)cc1`, the Potency entry in [1] and in assay [10] was “inactive” each time. Also, the call in [5], in [6], in assay [7] and in assay [8] was inactive.

With `OCCCCO`, the Potency entry in [1], in assay [3] and in assay [4] was “inactive” in each case. The outcome in [5], in assay [6], in assay [7] and in assay [8] was inactive.

For the compound `CCCCCCCCCCCCCCCCCC(=O)O`, the Potency entry in [3] was “inactive”. The Potency entry in [4] was “inactive and 54.1 µM (active)”. The result in assay [5], in [6], in assay [7] and in assay [8] was inactive.

Turning to `O=C(O)Cc1ccccc1`, the Potency result in [2], in assay [10], in assay [9], in [3] and in [4] was “inactive” in each case. For the same compound, the result in assay [5], in assay [6], in [7] and in assay [8] was inactive.

On to `Sc1ccccc1`, for which the Potency result in assay [2], in [9], in [3] and in assay [4] was “inactive” in each case. For the same compound, the compound was called inactive in assay [5], in assay [6], in assay [7] and in assay [8].

For the compound `C=CC(=O)OCC(CC)CCCC` (configuration not stated), the Potency entry in [1], in assay [3] and in [4] was “inactive” throughout. Also, the call in assay [5], in assay [6], in assay [7] and in [8] was inactive.

`ClC(Cl)c1ccccc1`: the Potency result in assay [2], in assay [10], in assay [3] and in assay [4] was “inactive” in each case. The compound was classed as inactive in assay [5], in [6] and in [7].

Turning to `CN(C)C(=O)Cl`, the Potency entry in [2], in assay [9], in [3] and in assay [4] was “inactive” throughout. For the same compound, the outcome in assay [5], in [6], in [7] and in assay [8] was inactive.

With `O=S(=O)(O)OOS(=O)(=O)O`, the Potency result in [2], in assay [10] and in assay [9] was “inactive” each time. The result in [5], in assay [6], in assay [7] and in [8] was inactive.

(Values after PubChem BioAssay (Tox21).)
